Values without a mark were called inactive.
These molecules were tested on Toxoplasma gondii RH 2F1 tachyzoites (intracellular in HFF) (assay: parasite survival relative to DMSO control; higher = less antiparasitic activity, active = 20 or less). Conditions: 1 µM; 72 h.
Outline: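 Survival is the β-galactosidase-derived signal from intracellular Toxoplasma gondii RH-2F1 tachyzoites, expressed as a percentage of infected wells treated with DMSO. HFF cells (5 × 10^3 cells/well, 96-well plates) were infected with 5 × 10^3 parasites in D2 medium for 3 h and then treated with compound at 1 μM for 72 h at 37°C in 5% CO2. After lysis, CPRG was added and absorbance at 570 nm was read at 30 min, with 2 or more biological replicates.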

First: O=c1cc(OCc2ccccc2)ccn1Cc1ccccc1
Second: O=C(O)C(Cc1c[nH]c2ccccc12)N1C(=O)c2ccccc2C1=O (stereo not given)
The parasite survival of the first is lower: 37% for the first, 46.6% for the second.

Compared with `CC(=O)NC[C@H]1CN(c2ccc(N3CCSCC3)c(F)c2)C(=O)O1`, `O=C(c1ccccc1)N1CCN(c2ccccc2NC(=O)C(Cl)(Cl)Cl)CC1` is higher in parasite survival: 44% for the first, 63.4% for the second.

Going from `COc1cc(Cc2cc(N)nc(N)n2)cc(OC)c1OC` to `CCC(C)NCC(O)Cn1c2ccc(Cl)cc2c2cc(Cl)ccc21` (stereo not given), the parasite survival falls from 31% to 26.8%.

Going from `NC(=O)c1c(N)sc2c1CCCCC2` to `Clc1ccc(Cn2c(CN3CCCC3)nc3ccccc32)cc1`, the parasite survival falls from 48.8% to 42.2%.

Going from `CO/N=C(\C(=O)N[C@@H]1C(=O)N2C(C(=O)OCOC(=O)C(C)(C)C)=C(/C=C\c3scnc3C)CS[C@H]12)c1csc(N)n1` to `O=C(NO)C1(CS(=O)(=O)c2ccc(Oc3ccc(Cl)cc3)cc2)CCOCC1`, the parasite survival rises from 54.4% to 66%.

First: O=[N+]([O-])c1ccc2c(CCc3c[nH]c4ccccc34)c[nH]c2c1
Second: Clc1cccc(-c2nnc(-c3ccccc3)o2)c1
The parasite survival of the first is lower: 43.3% for the first, 62.8% for the second.

In the case of `CN1CCN(c2ccc3[nH]c(-c4ccc5[nH]c(-c6ccc(O)cc6)nc5c4)nc3c2)CC1`, the parasite survival is reported as 35.3%.

In the case of `Cc1[nH]c2ccccc2c1CCNCc1ccc(/C=C/C(=O)NO)cc1`, the parasite survival is reported as 4.12% (active).
In the case of `C[C@H](NC(=O)C(=O)Nc1ccccc1C(C)(C)C)C(=O)N[C@@H](CC(=O)O)C(=O)COc1c(F)c(F)cc(F)c1F`, the parasite survival is reported as 6% (active).
